Measurements: PubChem BioAssay
Inconclusive results are not listed. Activity calls are given as the source filed them.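 The calls were made as follows, unless noted: active = normalized viability below 100% at a tested concentration; inactive = the rest.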

How the values were obtained:
[1] = growth inhibition of DIPG glioma cells, dose response, cell-based, SU-DIPG-XVII, MIPE5.0, CellTiter-Glo, qHTS (AID 1347060; cut-off not given, nearly all actives have AC50 up to about 26 µM;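 also: cells exposed to compound for 48 hours before viability readout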); settings: SU-DIPG-XVII viability, CellTiter-Glo ATP luminescence
[2] = growth inhibition of DIPG glioma cells, dose response, cell-based, SU-DIPG-XIII, MIPE4.0, CellTiter-Glo, qHTS (AID 1347061; cut-off not given, nearly all actives have AC50 up to about 37 µM;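 also: cells exposed to compound for 48 hours before readout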); settings: SU-DIPG-XIII viability, CellTiter-Glo ATP luminescence
[3] = growth inhibition of DIPG glioma cells, dose response, cell-based, JHH-DIPG-1, MIPE4.0, CellTiter-Glo, qHTS (AID 1347062; cut-off not given, nearly all actives have AC50 up to about 27 µM;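 also: cells exposed to compound for two days before readout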); settings: JHH-DIPG-1 viability, CellTiter-Glo ATP luminescence
[4] = growth inhibition of DIPG glioma cells, dose response, cell-based, SU-DIPG-IV, MIPE4.0, CellTiter-Glo, qHTS (AID 1347063; cut-off not given, nearly all actives have AC50 up to about 30 µM;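 also: compound exposure lasted 48 hours before the viability readout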); settings: SU-DIPG-IV viability, CellTiter-Glo ATP luminescence
[5] = growth inhibition of DIPG glioma cells, dose response, cell-based, SU-DIPG-XIII, MIPE5.0, CellTiter-Glo, qHTS (AID 1347064; cut-off not given, nearly all actives have AC50 up to about 23 µM;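 also: cells exposed to compound for 48 hours before the viability read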); settings: SU-DIPG-XIII viability, CellTiter-Glo ATP luminescence
[6] = viability loss in pontine glioma line – cell-based, SU-DIPG-XXV, MIPE5.0, CellTiter-Glo, qHTS, dose response (AID 1347065; cut-off not given, nearly all actives have AC50 up to about 26 µM;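 also: cells exposed to compound for 48 hours before ATP readout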); settings: CellTiter-Glo ATP luminescence
[7] = SU-DIPG-VI glioma cell viability, MIPE4.0 library, CellTiter-Glo luminescence, qHTS (AID 1347066; cut-off not given, nearly all actives have AC50 up to about 30 µM;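 also: cells exposed to compound for 48 hours before readout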); settings: CellTiter-Glo ATP luminescence
[8] = JHH-DIPG-1 glioma cell viability, MIPE5.0 library, CellTiter-Glo luminescence, qHTS (AID 1347067; cut-off not given, nearly all actives have AC50 up to about 26 µM;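 also: cells exposed to compound for 48 hours before readout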); settings: JHH-DIPG-1 glioma viability, CellTiter-Glo ATP luminescence
[9] = SU-DIPG-XXV glioma cell viability, MIPE5.0 library, qHTS (AID 1347068; cut-off not given, nearly all actives have IC50 up to about 30 µM;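 as to IC50: cells exposed to compound for 48 hours before viability readout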)
[10] = ovarian cancer cell viability with rucaparib, profiling panel, oncology-focused library, rucaparib conditional (AID 1508598); settings: patient-derived ovarian cancer cells, CellTiter-Glo viability, 144 h, stronger effect = lower value
[11] = sensitizers of A549 cells to miR-34 induction, primary screen, imaging, A549 dox-inducible miR-34, nuclei and caspase counts (AID 1347080;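 active = compounds whose cell count with miR-34 switched on is under 0.7 times the count with it off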); settings: A549 miR-34 inducible, Hoechst nuclei count, 48 h
[12] = survival rescue of mitochondrial mutant cells in low glucose, primary screen, MELAS cybrids, Rieske KO mouse fibroblasts, CellTiter-Glo (AID 1508586;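 active = mean z-score across replicates of 1.96 or higher in either the MELAS or the Rieske mutant cell line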;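 also: z relative to plate mean and SD of compound and empty wells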)
[13] = modifiers of HSF1 nuclear foci, imaging, Selleck Cancer Library (AID 1347162; in the data active = plate-normalised HSF1 focus index below about 0.46); settings: human cells, at 10 µM; SSMD: measured here: HSF1 foci SSMD mean; cell count: measured here: cell number; plate-normalised HSF1 focus index: stronger effect = lower value
[14] = at 0.000305 µM, OCI-C5x cells, with rucaparib 10 µM, 100% = cells with rucaparib alone
[15] = at 0.000305 µM, OCI-C5x cells, without rucaparib
[16] = at 0.000305 µM, OCI-P5x cells, with rucaparib 20 µM, 100% = cells with rucaparib alone
[17] = at 0.000305 µM, OCI-P5x cells, without rucaparib
[18] = at 0.00122 µM, OCI-C5x cells, with rucaparib 10 µM, 100% = cells with rucaparib alone
[19] = at 0.00122 µM, OCI-C5x cells, without rucaparib
[20] = at 0.00122 µM, OCI-P5x cells, with rucaparib 20 µM, 100% = cells with rucaparib alone
[21] = at 0.00122 µM, OCI-P5x cells, without rucaparib
[22] = at 0.00488 µM, OCI-C5x cells, with rucaparib 10 µM, 100% = cells with rucaparib alone
[23] = at 0.00488 µM, OCI-C5x cells, without rucaparib
[24] = at 0.00488 µM, OCI-P5x cells, with rucaparib 20 µM, 100% = cells with rucaparib alone
[25] = at 0.00488 µM, OCI-P5x cells, without rucaparib
[26] = at 0.0195 µM, OCI-C5x cells, with rucaparib 10 µM, 100% = cells with rucaparib alone
[27] = at 0.0195 µM, OCI-C5x cells, without rucaparib
[28] = at 0.0195 µM, OCI-P5x cells, with rucaparib 20 µM, 100% = cells with rucaparib alone
[29] = at 0.0195 µM, OCI-P5x cells, without rucaparib
[30] = at 0.0781 µM, OCI-C5x cells, with rucaparib 10 µM, 100% = cells with rucaparib alone
[31] = at 0.0781 µM, OCI-C5x cells, without rucaparib
[32] = at 0.0781 µM, OCI-P5x cells, with rucaparib 20 µM, 100% = cells with rucaparib alone
[33] = at 0.0781 µM, OCI-P5x cells, without rucaparib
[34] = at 0.313 µM, OCI-C5x cells, with rucaparib 10 µM, 100% = cells with rucaparib alone
[35] = at 0.313 µM, OCI-C5x cells, without rucaparib
[36] = at 0.313 µM, OCI-P5x cells, with rucaparib 20 µM, 100% = cells with rucaparib alone
[37] = at 0.313 µM, OCI-P5x cells, without rucaparib
[38] = at 1.25 µM, OCI-C5x cells, with rucaparib 10 µM, 100% = cells with rucaparib alone
[39] = at 1.25 µM, OCI-C5x cells, without rucaparib
[40] = at 1.25 µM, OCI-P5x cells, with rucaparib 20 µM, 100% = cells with rucaparib alone
[41] = at 1.25 µM, OCI-P5x cells, without rucaparib
[42] = at 5 µM, OCI-C5x cells, with rucaparib 10 µM, 100% = cells with rucaparib alone
[43] = at 5 µM, OCI-C5x cells, without rucaparib
[44] = at 5 µM, OCI-P5x cells, with rucaparib 20 µM, 100% = cells with rucaparib alone
[45] = at 5 µM, OCI-P5x cells, without rucaparib

Cc1nc(Nc2n[nH]c3c2CN(C(=O)N[C@H](CN(C)C)c2ccccc2)C3(C)C)c2sccc2n1
active: AC50 [1] 3720 nM | AC50 [2] 10500 nM | AC50 [3] 2090 nM | AC50 [4] 2960 nM | AC50 [5] 1180 nM | AC50 [6] 2090 nM | AC50 [7] 8330 nM | AC50 [8] 2950 nM | IC50 [9] 4170 nM | viability [10, 24] 85.5% | viability [10, 25] 84.6% | viability [10, 27] 66.6% | viability [10, 28] 68.4% | viability [10, 29] 66.2% | viability [10, 30] 90.6% | viability [10, 31] 73.2% | viability [10, 32] 59.9% | viability [10, 33] 60.2% | viability [10, 35] 88% | viability [10, 36] 44.2% | viability [10, 37] 48.5% | viability [10, 38] 85.2% | viability [10, 39] 95.2% | viability [10, 40] 24.7% | viability [10, 41] 39.9% | viability [10, 42] 8.03% | viability [10, 43] 10.2% | viability [10, 44] 8.49% | viability [10, 45] 4.16%
inactive: viability [10, 14] 107% | viability [10, 15] 125% | viability [10, 16] 108% | viability [10, 17] 104% | viability [10, 18] 112% | viability [10, 19] 126% | viability [10, 20] 102% | viability [10, 21] 108% | viability [10, 22] 106% | viability [10, 23] 106% | viability [10, 26] 107% | viability [10, 34] 101%

O=C(NOCC(O)CO)c1cc(Br)c(F)c(F)c1Nc1ccc(I)cc1F (configuration not stated)
-0.494: z-score ([12]; Rieske KO mouse fibroblast survival, CellTiter-Glo 72 h)
inactive: outcome [7] | fold change ([11]; stronger effect = lower value, cell number ratio, induced over uninduced) 1.01 | z-score ([12]; MELAS cybrid survival, CellTiter-Glo 48 h, stronger effect = higher value) -0.561
3720: cell count ([11]; measured here: total cells without miR-34 induction)
1.08: fold change ([11]; measured here: relative caspase fold change +Dox/-Dox)
3740: cell count ([11]; measured here: total cells with miR-34 induction, stronger effect = lower value)
active: AC50 [1] 2090 nM | AC50 [2] 2640 nM | AC50 [3] 16600 nM | AC50 [4] 20900 nM | AC50 [5] 1480 nM | AC50 [6] 3720 nM | AC50 [8] 468 nM

C=CC(=O)N1CCC[C@@H](n2nc(-c3ccc(Oc4ccccc4)cc3)c3c(N)ncnc32)C1
active: AC50 [1] 5900 nM | AC50 [2] 18700 nM | AC50 [3] 23500 nM | AC50 [4] 5260 nM | AC50 [5] 20900 nM | AC50 [6] 9340 nM | AC50 [7] 16600 nM | AC50 [8] 16600 nM | viability [10, 14] 99.2% | viability [10, 16] 88.6% | viability [10, 17] 94.3% | viability [10, 20] 77.7% | viability [10, 21] 48.3% | viability [10, 24] 95.6% | viability [10, 28] 93.8% | viability [10, 32] 86.9% | viability [10, 36] 86.1% | viability [10, 37] 91.8% | viability [10, 40] 92.3% | viability [10, 41] 93.7% | viability [10, 44] 57.3% | viability [10, 45] 88.7%
inactive: outcome [9] | viability [10, 15] 119% | viability [10, 18] 108% | viability [10, 19] 118% | viability [10, 22] 106% | viability [10, 23] 108% | viability [10, 25] 103% | viability [10, 26] 112% | viability [10, 27] 112% | viability [10, 29] 103% | viability [10, 30] 114% | viability [10, 31] 111% | viability [10, 33] 100% | viability [10, 34] 112% | viability [10, 35] 120% | viability [10, 38] 108% | viability [10, 39] 125% | viability [10, 42] 113% | viability [10, 43] 121%

CN(C)CCN(C)C(=O)c1ccc(NC(=O)Nc2ccc(-c3nc(N4CCOCC4)c4ccn(CC(F)(F)F)c4n3)cc2)cc1
inactive: plate-normalised HSF1 focus index [13] 1.06
7060: cell count [13]
1.02: SSMD [13]
active: AC50 [1] 235 nM | AC50 [2] 743 nM | AC50 [3] 469 nM | AC50 [4] 33.2 nM | AC50 [5] 742 nM | AC50 [6] 332 nM | AC50 [7] 662 nM | AC50 [8] 1480 nM
